PfG6PD inh: PfG6PD enzyme inhibitors, primary screen, biochemical, fluorescence intensity, uHTS | AID 504690, 2011 | PfGluPho enzyme, NADPH resazurin-diaphorase fluorescence | 350,000 compounds, 0.78% hits | glucose-6-phosphate dehydrogenase-6-phosphogluconolactonase (Plasmodium falciparum 3D7) | inhibition, % at 20 µM;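 active = inhibition reaching at least a set limit at 20 µM in the primary screen, cut at about 59% in these data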
APOBEC3G inh: APOBEC3G DNA deaminase inhibitors, primary screen, biochemical, fluorescence, single-stranded DNA substrate, uHTS. DNA dC->dU-editing enzyme APOBEC-3G (Homo sapiens), Q9HC16. recombinant A3G, ssDNA deamination FAM/TAMRA fluorescence. inhibition, % at 20 µM. 330,000 compounds, 0.28% hits;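 active = inhibition of at least 40% at 20 µM, with no more than 30% in the related APOBEC3A deaminase screen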
Target sequence (Q9HC16 whole entry, looked up): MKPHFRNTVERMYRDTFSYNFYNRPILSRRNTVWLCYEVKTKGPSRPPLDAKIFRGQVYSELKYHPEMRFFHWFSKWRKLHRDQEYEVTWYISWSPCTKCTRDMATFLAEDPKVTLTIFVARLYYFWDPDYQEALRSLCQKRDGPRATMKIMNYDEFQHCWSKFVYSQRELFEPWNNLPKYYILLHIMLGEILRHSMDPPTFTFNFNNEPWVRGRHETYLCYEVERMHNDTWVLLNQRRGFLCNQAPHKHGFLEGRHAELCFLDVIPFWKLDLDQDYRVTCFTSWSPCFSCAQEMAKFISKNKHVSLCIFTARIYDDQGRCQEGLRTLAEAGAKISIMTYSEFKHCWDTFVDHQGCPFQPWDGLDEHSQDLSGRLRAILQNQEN
H9c2 protect: cardioprotection against H2O2-induced cell death, primary screen, uHTS, H9c2 cells, ATPLite luminescence; H9c2 cardiomyocytes, H2O2 injury protection, 2 h; protection from H2O2 cell death, % at 20 µM; 360,000 compounds, 0.63% hits; AID 588492, 2011;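 active = compounds giving at least 50% protection of heart cells from peroxide-induced death in the single-dose screen, raw or plate-pattern-corrected value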
NadD inh: inhibitors of S. aureus NadD, primary screen, biochemical, colorimetric, uHTS; inhibition, % at 20 µM; 360,000 compounds, 0.78% hits; Nicotinate-nucleotide adenylyltransferase NadD (Staphylococcus aureus N315); purified NadD enzyme, colorimetric absorbance read-out; in the data active = inhibition above about 26%
TAG inh: inhibitors of triacylglycerol accumulation, primary screen, cell-based, uHTS, fluorescence, H9c2; H9c2 cells, Nile Red lipid (TAG) fluorescence; cells loaded with 200 µM oleic acid; inhibition, % at 12.5 µM; 230,000 compounds, 0.66% hits; AID 651582, 2012;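 active = pattern-corrected inhibition of lipid staining of at least 50% with the nuclear-stain viability signal not falling by more than 50%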
A3A deaminase: APOBEC3A ssDNA deaminase inhibitors, primary screen, selectivity assay for APOBEC3G inhibitor project, biochemical, FAM/TAMRA oligo cleavage fluorescence; 330,000 compounds, 0.41% hits; inhibition, % at 20 µM; recombinant A3A, FAM/TAMRA ssDNA deamination fluorescence;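 active = at least 40% inhibition at 20 µM here, with at most 30% in a related deaminase screen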
Target sequence (P31941 whole entry, looked up): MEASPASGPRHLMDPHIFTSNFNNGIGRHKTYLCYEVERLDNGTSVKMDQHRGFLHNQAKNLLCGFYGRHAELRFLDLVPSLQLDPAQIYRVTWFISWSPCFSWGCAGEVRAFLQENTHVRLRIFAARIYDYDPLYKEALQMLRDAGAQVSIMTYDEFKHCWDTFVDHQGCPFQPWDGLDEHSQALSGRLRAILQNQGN
NadD conf: inhibitors of S. aureus NadD, confirmation, biochemical, colorimetric, single concentration. purified S. aureus NadD, colorimetric enzyme assay. shares compounds with NadD inh. inhibition, % at 20 µM. 2,000 compounds, 13% hits; in the data active = inhibition mostly above about 42%, no sharp cut-off; inactive = mostly below about 42%
Large screens that a line does not name were inactive (follow-up assays come after a bar, where shown). A selection: hits, their analogues and other compounds. The true share with any hit is near 2.9%.

Cc1cccc(NC(=O)CSc2cc(C)c(C#N)c3nc4ccccc4n23)c1	NadD inh 43 | NadD conf inactive
COc1ccc(CCCC(=O)Nc2ccc(F)cc2)cc1	none (no result: TAG inh)
COc1ccccc1CNC(=O)COC(=O)c1cc(-c2ccco2)nc2ccccc12	NadD inh 46 (no result: TAG inh) | NadD conf inactive
CC(C)(C)OC(=O)NCc1ccc(NC(=O)c2nc[nH]c2C(=O)N[C@@H](Cc2ccccc2)C(=O)OC(C)(C)C)cc1	NadD inh 30 | NadD conf inactive
COCCN(C(=O)COC(=O)C(C)(C)Oc1ccc(Cl)cc1)c1c(N)n(Cc2ccccc2)c(=O)[nH]c1=O	none (no result: APOBEC3G inh, A3A deaminase)
N#CC1=C2N=C(N)c3c(sc4c3CCCCC4)N2C2=C(C(=O)CCC2)C1c1ccccc1 (stereo unspecified)	none
O=C(/C=C/c1ccc(F)cc1)c1cc(Br)ccc1O	none
COc1ccc(N/C(=N/c2nc(C)cc(C)n2)NC(=O)Nc2ccc(Cl)c(Cl)c2)c(OC)c1	NadD inh 33 (no result: TAG inh) | NadD conf inactive
CCOc1ccc(NC(=S)c2ccc3ccccc3n2)cc1	none (no result: TAG inh)
CC(=O)c1cccc(S(=O)(=O)N2CCCC(c3nc4c(nnn4Cc4cccc(Cl)c4)c(=O)[nH]3)C2)c1 (stereo unspecified)	NadD inh 46 (no result: TAG inh) | NadD conf inactive
CCCOc1ccc(-c2nn(-c3ccccc3)cc2/C=C2\SC(N)=NC2=O)cc1	none (no result: TAG inh)
COc1cccc(-n2c(N)cc(=O)nc2SCC(=O)N2CCN(c3ccccc3)CC2)c1	none
Cc1ccc(NS(=O)(=O)c2ccc(Cl)c(C(=O)Nc3ccccc3-c3nc4ccccc4[nH]3)c2)cc1C	NadD inh 47 | NadD conf inactive
COc1ccc(-c2nnc(Nc3nc4c(OC)cccc4s3)o2)cc1	NadD inh 31 (no result: APOBEC3G inh, A3A deaminase) | NadD conf inactive
COCCCn1cc(CN2CC(N3CCN(C4CCN(C)CC4)CC3)CS2(=O)=O)nn1 (stereo unspecified)	none (no result: PfG6PD inh, APOBEC3G inh, H9c2 protect, TAG inh, A3A deaminase)
O=C(Nc1ncc(Cc2ccccc2Cl)s1)c1ccc(-c2cccc([N+](=O)[O-])c2)o1	NadD inh 36 (no result: TAG inh) | NadD conf inactive
N#Cc1cccc(NC(=O)Cn2cnc(S(=O)(=O)N3CCOCC3)c2)c1	none (no result: TAG inh)
Cc1ccc(S(=O)(=O)Nc2ccc(Nc3nccn4c(-c5ccc6ccccc6c5)cnc34)cc2)cc1	NadD inh 41 (no result: PfG6PD inh, APOBEC3G inh, A3A deaminase) | NadD conf 53
CC1CN(C2CCN(S(=O)(=O)Cc3ccccc3)CC2)CC(C)O1 (stereo unspecified)	none (no result: TAG inh)
CCO[C@@H]1OC(C(=O)N2CCN(Cc3ccccc3)CC2)=C[C@H](c2ccc(Br)cc2)[C@H]1CCCO	none
CC(C)c1ccc(NC(=O)CSc2nc3ccsc3c(=O)n2Cc2ccc(C(=O)O)cc2)cc1	NadD inh 32 (no result: TAG inh) | NadD conf inactive
CC1(C)Cc2c(sc(NC(=O)C(=O)N3CCN(CCO)CC3)c2C(N)=O)CO1	none (no result: TAG inh)
Cn1cc(C(=O)c2ccc(Cl)cc2Cl)cc1C(=O)N/N=C(\N)COc1ccc(Cl)cc1Cl	H9c2 protect 86, NadD inh 41 (no result: TAG inh) | NadD conf inactive
CCOC(=O)c1ccc(-n2c(O)c(/C=N/NC(=O)C3COc4ccccc4O3)c3ccccc3c2=O)cc1 (stereo unspecified)	NadD inh 31.1 (no result: TAG inh) | NadD conf inactive
COc1cc(C(=O)Nc2nnc(S(=O)(=O)N3CCCCCC3)s2)cc(OC)c1OC	none (no result: TAG inh)
C=CCNC(=O)C12CC3(C)CC(C)(CC(C)(C3)C1)C2	none
CCN1CCN(c2ccc(S(=O)(=O)N3CCOCC3)cc2NC(=O)c2ccccc2OC(F)F)CC1	none
Cc1ccccc1OCc1csc(N)n1	none
Oc1ccc(C[C@H]2CNC(=S)N2CC2CCCN2C[C@H](Cc2ccccc2)N2C[C@H](Cc3ccc(O)cc3)N(CCc3ccccc3)C2=S)cc1 (stereo partly specified)	NadD inh 53.3 (no result: APOBEC3G inh, A3A deaminase) | NadD conf 58.2
COC(=O)c1ccc(COc2ccccc2/C=N/NC(=O)c2cccnc2)cc1	none
CC(C)Cn1c(=O)c(C(=O)Nc2ccccc2S(N)(=O)=O)c(O)c2ccccc21	NadD inh 33 (no result: TAG inh) | NadD conf 65
O=C(CSc1nc2c(cnn2-c2ccccc2)c(=O)[nH]1)N1CCCCC1	none
Cc1ccccc1NC(=S)NC(=O)c1cc(-c2ccccc2)nc2ccccc12	NadD inh 38 | NadD conf inactive
CC(=O)CC1c2cc(F)ccc2C=C(c2ccsc2)N1c1ccc(C#Cc2cncn2C)cc1 (stereo unspecified)	NadD inh 42 (no result: PfG6PD inh, APOBEC3G inh, H9c2 protect, TAG inh, A3A deaminase) | NadD conf inactive
COc1ccc(-c2[nH]n(-c3ccc([N+](=O)[O-])cc3)c(=O)c2C=NCc2ccncc2)cc1	NadD inh 29 | NadD conf inactive
CC(=O)c1cccc(CN2CCCC(C(=O)Nc3ccc(-c4ccco4)cc3)C2)c1 (stereo unspecified)	NadD inh 32 | NadD conf inactive
CCC1S/C(=N/C(=O)NC2CCCCC2)NC1=O (stereo unspecified)	none
Cc1ccc(S(=O)(=O)Nc2ccc(Nc3nccn4c(-c5ccccc5Oc5ccccc5)cnc34)cc2)cc1	NadD inh 36 (no result: PfG6PD inh, APOBEC3G inh, A3A deaminase) | NadD conf 64
COC(=O)c1ccc(N2C(c3cc(OC)cc(OC)c3)=Cc3ccc(OC)cc3C2CC(=O)c2ccco2)cc1 (stereo unspecified)	none (no result: PfG6PD inh, APOBEC3G inh, H9c2 protect, TAG inh, A3A deaminase)
CC(C)CS(=O)(=O)C1=NN2C(=N)/C(=C\c3ccc(OC(=O)c4ccco4)cc3)C(=O)N=C2S1	none (no result: TAG inh)
N#C/C(=C\c1ccc(OCc2ccc(Br)cc2)cc1)C(=O)Nc1cccc(C(=O)O)c1	none (no result: APOBEC3G inh, TAG inh, A3A deaminase)
O=c1[nH]c(C2CCCN(S(=O)(=O)c3ccccc3Cl)C2)nc2c1nnn2Cc1ccc2c(c1)OCCO2 (stereo unspecified)	NadD inh 37 (no result: TAG inh) | NadD conf inactive
Cc1cc2cccc(C)c2nc1SCC(=O)NNC(=O)c1ccco1	none
O=[N+]([O-])c1ccc(C=NNC(=S)NN=Cc2ccc([N+](=O)[O-])cc2)cc1	NadD inh 35 (no result: APOBEC3G inh, A3A deaminase) | NadD conf inactive
O=C(O)c1ccccc1C(=O)Nc1nccs1	none (no result: TAG inh)
O=C1NC(c2ccccc2)Nc2c1sc(=S)n2-c1ccccc1 (stereo unspecified)	none
COc1ccccc1NC(=O)C1CCN(S(=O)(=O)c2ccc3c(c2)NC(=O)C(C)S3)CC1 (stereo unspecified)	none (no result: TAG inh)
COc1ccc([C@H]2CC(=O)C=C(c3ccc(Cl)c(C(F)(F)F)c3)C2)cc1	none

Compound activity as filed in PubChem.
